# This is a sample that favours compounds with a hit; in the whole collection about 1.1% have one here.
# FadD28 binding: inhibitors of Mycobacterium tuberculosis FadD28 bisubstrate binding; FadD28 bisubstrate probe binding, fluorescence polarization; inhibition, % at 12.5 µM; actives 0.22% (n = 360,000); AID 588549; in the data active means inhibition above about 8.5%, passing the limit was not always enough
# PfHsp40 yeast: restores yeast growth despite PfHsp40 toxicity; S. cerevisiae expressing PfHsp40, growth rescue, ATP luminescence; growth rescue, % at 12.5 µM; actives 0.68% (n = 340,000); AID 504582; in the data active means growth rescue above about 28%, passing the limit was not always enough;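 further: yeast W303a lacking pdr1 and pdr3 grown in galactose medium; growth measured after three days at 30 °C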
# Mtb BioA inh: blocks M. tuberculosis BioA enzyme activity; purified M. tuberculosis BioA enzyme, plate reader; inhibition, % at 9.99 µM; actives 0.096% (n = 360,000); in the data active means inhibition above about 40%
# PrP 5UTR inh: inhibition of PrP 5' UTR reporter expression; cell-based PrP 5' UTR mRNA reporter, plate reader; inhibition, % (concentration not given with the values); actives 0.35% (n = 340,000); in the data active means inhibition above about 52%; further: 0 = median of the neutral control wells
# Yp Topo-I inh: Y. pestis Topo-I inhibition via cleavage products; Y. pestis Topo-I cleavage product accumulation, plate reader; activity, % at 10 µM; actives 0.064% (n = 360,000); in the data active means activity above about 50%, passing the limit was not always enough
# An asterisk follows results filed as active; x = no result shown.
SMILES,FadD28 binding,PfHsp40 yeast,Mtb BioA inh,PrP 5UTR inh,Yp Topo-I inh
Cc1csc2nc(O)c(C(=O)NCCCc3ccccc3)c(=O)n12,-0.8,288.8*,x,-10.5,26.4
Cc1ccc2c(c1)C(=O)N1[C@H]3c4ccccc4OC[C@@H]3[C@H](c3ccccc3)[C@]1(C)C(=O)N2,-2.4,128.1*,-0.6,-72.8,9.7
CCCCNC(=S)Nc1ccc([N+](=O)[O-])cc1,-1.2,-2.0,3.4,-9.6,1.5
O=C1CC(c2ccccc2)c2ccccc21 (configuration not stated),-2.3,-0.5,x,-24.8,-11.6
CC(C)NC(=O)Nc1cccc2c1O[C@H](CN(C)S(=O)(=O)c1cn(C)cn1)[C@@H](C)CN([C@H](C)CO)C2=O,x,x,-1.9,x,x
C=C1c2cccc(O)c2C(=O)C2C(=O)[C@]3(O)C(=O)C(C(N)=O)C(=O)[C@@H](N(C)C)[C@@H]3[C@@H](O)[C@H]12 (some centres not stated),3.4,59.7*,-0.9,-18.7,-12.2
CN(C)C(=O)C[C@H]1CC[C@H](NC(=O)c2ccc(F)cc2)[C@H](CO)O1,x,x,1.6,x,x
O=[N+]([O-])c1ccc(N=Nc2ncc[nH]2)cc1,-1.5,84.5*,0.1,2.7,-3.2
CCCCC(=O)NC(c1ccc(N(CC)CC)cc1)c1ccc2cccnc2c1O (configuration not stated),-1.5,128.9*,-0.4,37.4,4.3
O=[N+]([O-])c1ccccc1NS(=O)(=O)c1ccccc1,-1.6,x,1.2,x,10.2
O=c1cc(-c2ccc(O)cc2)oc2c1ccc1ccccc12,0.0,-0.2,x,0.2,-4.9
CCOc1cc(/C=N/Nc2ccc(S(=O)(=O)Nc3ccccc3C(=O)O)cc2[N+](=O)[O-])cc(Cl)c1O,25.1*,x,-0.4,x,-9.1
CCCCCCn1c(=O)c(C(=O)Nc2ncccc2C)c(O)c2ccccc21,-3.3,145.0*,-1.4,12.5,-1.9
CCC(=O)Nc1cc2c(C)cc(=O)oc2cc1C,-0.3,35.5*,1.0,-2.9,-0.4
C[C@@]12C(=O)Nc3ccc(Br)cc3C(=O)N1[C@H]1c3ccccc3OC[C@@H]1[C@@H]2c1ccccc1,-2.0,127.6*,-2.0,-22.6,9.5
O=S(=O)(c1ccc(Nc2ccc(-c3ccc4c(c3)OCCO4)nn2)cc1)N1CCCC1,11.4*,0.2,-0.3,-43.7,3.0
CCOC(=O)N1CCN(C(=O)c2ccc3c(=O)n(Cc4ccccc4OC)c(=S)[nH]c3c2)CC1,-0.7,28.7*,-0.1,-2.7,2.1
Cc1cccc(N2CCN(CC(=O)N(C)Cc3ccccc3)CC2C)c1 (configuration not stated),-1.1,43.6*,1.3,-6.8,1.5
Cc1ccccc1CN(C)CCS(=O)(=O)c1cc(Cl)ccc1Cl,-1.6,60.7*,-0.7,-34.1,48.1
CCCOc1ccc(S(=O)(=O)n2cc(F)c(=O)[nH]c2=O)cc1,0.0,161.7*,-0.7,-27.6,1.1
CC(C)n1cnc2c(NCc3ccccc3)cc(Cc3ccc(F)cc3)cc21,-3.2,115.4*,0.2,-11.3,5.1
COc1cccc(NC(=O)Cn2cnc3c(oc4nc5c(cc43)CCCC5)c2=O)c1,-1.7,4.7,-1.2,-10.1,1.9
O=[N+]([O-])c1ccc(S(=O)(=O)c2ccccc2)nc1,0.2,288.6*,0.0,-6.6,7.0
Cc1ccc(C)c(S(=O)(=O)N2CCN(Cc3ccc(O)c4ncccc34)CC2)c1,-6.9,322.8*,x,26.6,29.5
CN(C[C@@H]1[C@@H](c2ccccc2)[C@H](CO)N1CC1CC1)C(=O)c1cccc(F)c1,x,x,2.4,x,x
SMILES,FadD28 binding,PfHsp40 yeast,Mtb BioA inh,PrP 5UTR inh,Yp Topo-I inh
Cc1[nH]n(-c2ccc(Br)cc2)c(=O)c1/C=N/NC(=O)c1ccccc1,-0.8,-1.7,1.0,12.9,5.0
CCCNC(=O)Nc1ccc2c(c1)C(=O)N(C)C[C@@H](OC)[C@H](C)CN(C(=O)C1CC1)[C@@H](C)CO2,x,x,0.9,x,x
Cc1cc(O)c(C(C)C)cc1NC(=O)Nc1ccc([N+](=O)[O-])cc1,-1.4,0.6,x,23.3,-2.1
Cc1cc(C)c2c(=O)n3c(nc2c1)C(Cc1ccc(O)cc1)NC(=O)c1cc2ccccc2cc1-3 (configuration not stated),-4.0,x,-1.5,x,58.7*
C[C@@H]1CN([C@H](C)CO)C(=O)c2cc(NC(=O)CCC(F)(F)F)ccc2O[C@@H](C)CCCCO[C@@H]1CN(C)Cc1ccc(C(F)(F)F)cc1,x,x,5.2,x,x
O=C(Nc1sc2c(c1C(=O)O)CCCC2)c1ccc(F)cc1,1.2,-2.0,1.3,-43.4,-20.4
O=C(Nc1ccccc1SC(=O)c1ccccc1)c1ccccc1,-3.6,x,0.1,x,15.5
CCOC(=O)c1sc(CS(=O)(=O)c2ccc(Cl)cc2)nc1C,-2.9,2.5,x,-8.2,-10.8
O=C(COc1ccccc1)Nc1ccncc1,-2.8,44.4*,x,-14.9,-7.9
Cc1ccsc1C(=O)N1CCCC(CCC(=O)NCc2ccccc2F)C1 (configuration not stated),-1.4,36.7*,x,-25.3,0.6
COc1ccc(/C=C/C(=O)N(C)CC(=O)Nc2cccc(F)c2)cc1S(=O)(=O)N1CCCCC1,-0.3,0.3,0.6,-15.5,9.7
CC1=NN(C(N)=S)C(=O)C1N=Nc1cccc(Cl)c1C (configuration not stated),-2.7,104.1*,-1.9,-52.9,-18.0
COc1ccc(S(=O)(=O)Nc2ccc3c(c2)C(=O)N([C@@H](C)CO)C[C@H](C)[C@H](CN(C)C(=O)CCCN(C)C)OCCCC[C@H](C)O3)cc1,x,x,-6.8,x,x
CC(C)=CCc1c(O)c(CC=C(C)C)c2c(c1O)C(=O)CC(c1ccc(O)cc1)O2 (configuration not stated),-5.7,9.0,-0.9,-1.8,-15.7
CCOc1ccccc1CN1CCC(N2CCC(C(=O)NC3CC3)CC2)CC1,-3.1,30.3*,-1.0,-8.7,-0.9
CN(C)c1nc(SCc2ccc(Cl)cc2)nc2c1CCCC2,-3.2,220.3*,-1.2,-9.0,10.1
CO[C@@H]1CN(C)C(=O)c2ccc(NC(C)=O)cc2OC[C@@H](C)N(Cc2cccc(F)c2)C[C@H]1C,x,x,0.3,x,x
C[C@@H]1CN([C@H](C)CO)C(=O)c2cc(C3=CCCCC3)cnc2O[C@@H]1CN(C)S(=O)(=O)c1cn(C)cn1,x,x,-1.3,x,x
COCC(=O)Nc1ccc2c(c1)C(=O)N(C)[C@H]1CC[C@H](CC(=O)NC3CCCC3)O[C@H]1CO2,x,x,4.9,x,x
CCC(=O)Nc1ccc2c(c1)OC[C@H](C)N(C(C)=O)C[C@H](C)[C@H](OC)CN(C)C2=O,x,x,-0.8,x,x
O=C(CCSc1nnc(-c2ccncc2)o1)Nc1ccc(Cl)cc1,-2.3,197.0*,-0.6,-12.8,1.1
CC1CCC2C(C)C(=O)OC3OC4(C)CCC1C32OO4 (configuration not stated),-1.2,137.3*,-0.8,-25.3,3.7
C[C@@H]1CN([C@H](C)CO)C(=O)c2cc(NC(=O)Nc3ccc4c(c3)OCO4)ccc2O[C@@H]1CN(C)S(=O)(=O)c1cn(C)cn1,x,x,-1.7,x,x
OC[C@H]1[C@H](c2ccc(Br)cc2)[C@H]2CN(Cc3ccccn3)CCCCN21,x,x,-0.4,x,x

# Screens as filed in PubChem BioAssay.
